Measured values taken from PubChem BioAssay AID1159580 (chemical genetic matrix, 2015).
The whole screen tested about 5,500 compounds, of which about 2,000 (36%) were called active. Not shown: some 18% with an inconclusive outcome. No stated cut-off is given here; in the data, active means normalized growth mostly below about 0.91 (no sharp cut-off); inconclusive means no clear call, values can overlap the other calls; inactive means mostly above about 0.92. This is one part of the list.

Experiment: chemical genetic growth profiling, strain panel (AID 1159580);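 further: tested at 20 µM; growth read once vehicle control cultures reached saturation at 30 °C; 1 = growth at the plate median or of vehicle wells; lower values mean less growth of the strain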
Conditions: growth OD

Measured: normalized growth

C[C@@H]1CC2C3C[C@H](F)C4=CC(=O)C=C[C@]4(C)[C@@]3(F)[C@@H](O)C[C@]2(C)[C@@]1(O)C(=O)COC(=O)C(C)(C)C (some centres not stated)
inactive: S. cerevisiae deletion strains, locus YJR075W, strain HOC1, active compounds read low 0.997 | S. cerevisiae deletion strains, locus YKL009W, strain mrt4, active compounds read low 0.982 | S. cerevisiae deletion strains, locus YKL068W, active compounds read low 1.01 | S. cerevisiae deletion strains, locus YKL085W, strain MDH1 (second series), active compounds read low 1 | S. cerevisiae deletion strains, locus YKL085W, strain MDH1, active compounds read low 1 | S. cerevisiae deletion strains, locus YKL160W, strain elf1, active compounds read low 0.978 | S. cerevisiae deletion strains, locus YKL190W, strain CNB1, active compounds read low 0.997 | S. cerevisiae deletion strains, locus YKR001C, strain vps1, active compounds read low 0.988 | S. cerevisiae deletion strains, locus YKR026C, strain gcn3, active compounds read low 0.997 | S. cerevisiae deletion strains, locus YKR091W, strain srl3, active compounds read low 0.996 | S. cerevisiae deletion strains, locus YLL001W, strain dnm1, active compounds read low 0.987 | S. cerevisiae deletion strains, locus YLL026W, active compounds read low 0.984 | S. cerevisiae deletion strains, locus YLL041C, strain sdh2, active compounds read low 1.01 | S. cerevisiae deletion strains, locus YLR027C, strain aat2, active compounds read low 0.987 | S. cerevisiae deletion strains, locus YLR039C, strain RIC1, active compounds read low 1.02 | S. cerevisiae deletion strains, locus YLR058C, strain SHM2, active compounds read low 1.01 | S. cerevisiae deletion strains, locus YLR102C, strain apc9, active compounds read low 1.01 | S. cerevisiae deletion strains, locus YLR113W, strain HOG1, active compounds read low 0.969 | S. cerevisiae deletion strains, locus YLR221C, strain rsa3, active compounds read low 0.99 | S. cerevisiae deletion strains, locus YLR258W, strain gsy2, active compounds read low 0.995 | S. cerevisiae deletion strains, locus YLR262C, strain YPT6 (second series), active compounds read low 0.98 | S. cerevisiae deletion strains, locus YLR262C, strain YPT6, active compounds read low 0.977 | S. cerevisiae deletion strains, locus YLR268W, strain sec22, active compounds read low 0.984 | S. cerevisiae deletion strains, locus YLR320W, strain mms22, active compounds read low 0.975 | S. cerevisiae deletion strains, locus YLR330W, strain CHS5, active compounds read low 1.01 | S. cerevisiae deletion strains, locus YLR342W, strain FKS1 (second series), active compounds read low 1.03 | S. cerevisiae deletion strains, locus YLR342W, strain FKS1, active compounds read low 0.978 | S. cerevisiae deletion strains, locus YLR357W, strain rsc2, active compounds read low 0.979 | S. cerevisiae deletion strains, locus YLR370C, strain arc18, active compounds read low 0.987 | S. cerevisiae deletion strains, locus YLR371W, strain rom2, active compounds read low 1.01 | S. cerevisiae deletion strains, locus YLR384C, strain iki3, active compounds read low 0.987 | S. cerevisiae deletion strains, locus YLR418C, strain cdc73, active compounds read low 1.03 | S. cerevisiae deletion strains, locus YML016C, strain PPZ1, active compounds read low 1 | S. cerevisiae deletion strains, locus YML032C, strain rad52, active compounds read low 1 | S. cerevisiae deletion strains, locus YML120C, strain ndi1, active compounds read low 0.999 | S. cerevisiae deletion strains, locus YML124C, strain tub3, active compounds read low 1 | S. cerevisiae deletion strains, locus YMR058W, strain fet3, active compounds read low 1.01 | S. cerevisiae deletion strains, locus YMR078C, strain ctf18, active compounds read low 1.01 | S. cerevisiae deletion strains, locus YMR125W, strain sto1, active compounds read low 1.01 | S. cerevisiae deletion strains, locus YMR129W, active compounds read low 0.988 | S. cerevisiae deletion strains, locus YMR205C, strain PFK2, active compounds read low 0.977 | S. cerevisiae deletion strains, locus YMR223W, strain ubp8, active compounds read low 1.04 | S. cerevisiae deletion strains, locus YMR231W, strain pep5, active compounds read low 0.998 | S. cerevisiae deletion strains, locus YMR263W, strain SAP30, active compounds read low 1.01 | S. cerevisiae deletion strains, locus YMR307W, strain GAS1, active compounds read low 0.95 | S. cerevisiae deletion strains, locus YNL067W, strain RPL9B, active compounds read low 0.998 | S. cerevisiae deletion strains, locus YNL071W, strain lat1, active compounds read low 1 | S. cerevisiae deletion strains, locus YNL183C, strain NPR1, active compounds read low 0.962 | S. cerevisiae deletion strains, locus YNL209W, strain ssb2, active compounds read low 0.996 | S. cerevisiae deletion strains, locus YNL233W, strain BNI4, active compounds read low 1.01 | S. cerevisiae deletion strains, locus YNL248C, strain rpa49, active compounds read low 1.01 | S. cerevisiae deletion strains, locus YNL250W, strain rad50, active compounds read low 1.02 | S. cerevisiae deletion strains, locus YNL271C, strain bni1, active compounds read low 1.01 | S. cerevisiae deletion strains, locus YNL298W, strain CLA4, active compounds read low 0.998 | S. cerevisiae deletion strains, locus YNL307C, strain MCK1, active compounds read low 1.02 | S. cerevisiae deletion strains, locus YNL322C, strain KRE1 (second series), active compounds read low 1 | S. cerevisiae deletion strains, locus YNR049C, strain mso1, active compounds read low 0.998 | S. cerevisiae deletion strains, locus YNR052C, strain pop2, active compounds read low 0.998 | S. cerevisiae deletion strains, locus YOL012C, strain htz1 1.17 | S. cerevisiae deletion strains, locus YOL147C, strain pex11, active compounds read low 1.01 | S. cerevisiae deletion strains, locus YOR001W, strain rrp6, active compounds read low 0.98 | S. cerevisiae deletion strains, locus YOR061W, strain CKA2, active compounds read low 1 | S. cerevisiae deletion strains, locus YOR069W, strain VPS5, active compounds read low 1.01 | S. cerevisiae deletion strains, locus YOR070C, strain gyp1, active compounds read low 0.999 | S. cerevisiae deletion strains, locus YOR080W, strain dia2, active compounds read low 0.979 | S. cerevisiae deletion strains, locus YOR083W, strain WHI5, active compounds read low 0.982 | S. cerevisiae deletion strains, locus YOR106W, strain vam3, active compounds read low 0.987 | S. cerevisiae deletion strains, locus YOR136W, strain idh2, active compounds read low 1.01 | S. cerevisiae deletion strains, locus YOR144C, strain elg1, active compounds read low 1 | S. cerevisiae deletion strains, locus YOR184W, strain ser1, active compounds read low 1.04 | S. cerevisiae deletion strains, locus YOR231W, strain MKK1, active compounds read low 0.976 | S. cerevisiae deletion strains, locus YOR265W, strain rbl2, active compounds read low 0.99 | S. cerevisiae deletion strains, locus YOR270C, strain vph1, active compounds read low 1.01 | S. cerevisiae deletion strains, locus YOR290C, strain snf2, active compounds read low 0.997 | S. cerevisiae deletion strains, locus YOR316C, strain cot1, active compounds read low 1.01 | S. cerevisiae deletion strains, locus YPL051W, strain arl3, active compounds read low 0.978 | S. cerevisiae deletion strains, locus YPL055C, strain LGE1, active compounds read low 0.999 | S. cerevisiae deletion strains, locus YPL078C, strain atp4, active compounds read low 0.974 | S. cerevisiae deletion strains, locus YPL106C, strain sse1, active compounds read low 0.946 | S. cerevisiae deletion strains, locus YPL240C, strain hsp82, active compounds read low 1 | S. cerevisiae deletion strains, locus YPL256C, strain CLN2, active compounds read low 0.992 | S. cerevisiae deletion strains, locus YPR119W, strain clb2, active compounds read low 1.01 | S. cerevisiae deletion strains, locus YPR141C, strain kar3, active compounds read low 1 | S. cerevisiae deletion strains, locus YPR163C, strain tif3, active compounds read low 1 | S. cerevisiae deletion strains, locus YPR167C, strain met16, active compounds read low 1.01 | S. cerevisiae deletion strains, strain wtn01, active compounds read low 1 | S. cerevisiae strains, strain wild type, active compounds read low 0.995
